A short description of assay [1]: qHTS of pediatric cancer cell lines to identify multiple opportunities for drug repurposing: Primary screen for RD cells (AID 1347104). Also: nearly all actives have a fitted effect of over 55% in size. Also: potency is read from the fitted curve at half-maximal effect. A digest of the protocol: (§1)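 Readout: CellTiter-Glo luminescence, 48 h treatment. Controls DMSO (neutral) and bortezomib 2.3 µM final (positive). Potency and efficacy taken from primary-screen concentration-response curves.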
On the technique in general: In qHTS, concentration-response curves come from the screen itself.

Assay [2] can be described thus: qHTS of pediatric cancer cell lines to identify multiple opportunities for drug repurposing: Primary screen for MG 63 (6-TG R) cells (AID 1347105). Also: nearly all actives have a fitted effect of over 50% in size. Also: potency is read from the fitted curve at half-maximal effect. A digest of the protocol:
as §1

The nature of assay [3]: qHTS of pediatric cancer cell lines to identify multiple opportunities for drug repurposing: Primary screen for control Hh wild type fibroblast cells (AID 1347106).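 Also: series mostly up to about 46 µM; a drop in luminescence marks cytotoxicity and a rise apparent proliferation; nearly all actives have a fitted effect of over 55% in size.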 A digest of the protocol:
(§2)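 Cells (500-1,000/well) in growth media were settled 5 h at 37 degrees C, then given compounds for 48 h. Viability was read as CellTiter-Glo luminescence. Primary runs used MIPE at 11 points (0.78 nM-46 µM) and NPC at 8 points (0.59 nM-46 µM); follow-ups used 11 points.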

Assay [4] is described as follows: qHTS of pediatric cancer cell lines to identify multiple opportunities for drug repurposing: Primary screen for Rh30 cells (AID 1347107). Also: series mostly up to about 46 µM; nearly all actives have a fitted effect of over 75% in size. A digest of the protocol: as §2
Assay [5] in a line: qHTS of pediatric cancer cell lines to identify multiple opportunities for drug repurposing: Primary screen for Rh41 cells (AID 1347108). Also: nearly all actives have a fitted effect of over 70% in size. Also: potency is read from the fitted curve at half-maximal effect. A digest of the protocol:
as §1

A short description of assay [6]: qHTS of pediatric cancer cell lines to identify multiple opportunities for drug repurposing: Confirmatory screen for NB1643 cells (AID 1347109). Also: nearly all actives have a fitted effect of over 45% in size. Also: potency is read from the fitted curve at half-maximal effect. In short, it runs like this:
as §2

Assay [7] in a line: qHTS of pediatric cancer cell lines to identify multiple opportunities for drug repurposing: Confirmatory screen for SK-N-MC cells (AID 1347111).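 Also: cells exposed to compound for 48 h before the readout; nearly all actives have a fitted effect of over 70% in size.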 Also: potency is read from the fitted curve at half-maximal effect. A digest of the protocol:
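Metabolically active cells were quantified by ATP-dependent luminescence (CellTiter-Glo, 15 min at room temperature) following 48 h treatment. Cells had been plated at 500-1,000 per well and settled for 5 h beforehand.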

A short description of assay [8]: qHTS of pediatric cancer cell lines to identify multiple opportunities for drug repurposing: Confirmatory screen for BT-12 cells (AID 1347112). Also: nearly all actives have a fitted effect of over 55% in size. Also: potency is read from the fitted curve at half-maximal effect. In short, it runs like this: as §2
Assay [9] in a line: qHTS of pediatric cancer cell lines to identify multiple opportunities for drug repurposing: Confirmatory screen for LAN-5 cells (AID 1347113). Also: nearly all actives have a fitted effect of over 65% in size. As to conditions: outcome: dose series up to 45.9 µM. A digest of the protocol: as §2
Assay [10] is described as follows: qHTS of pediatric cancer cell lines to identify multiple opportunities for drug repurposing: Confirmatory screen for A673 cells (AID 1347110).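 Also: cells exposed to compound for 48 h before the viability read; nearly all actives have a fitted effect of over 65% in size.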 Also: potency is read from the fitted curve at half-maximal effect. A digest of the protocol:
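A673 cells seeded at 500-1,000 cells/well, rested 5 h, then dosed; primary MIPE 11-point (0.78 nM to 46 µM), NPC (0.59 nM to 46 µM); confirmatory 11-point. CellTiter-Glo luminescence after 48 h.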

Results filed as inconclusive are left out. The source made the active and inactive calls. Calls follow the shape of the dose curve; as a rule, active = well fitted curve in the direction sought with a large enough effect; inconclusive = small, poorly fitted or top-dose-only effect, or another doubt; inactive = no such curve, though single readings can be large; an effect the other way counts as inactive or inconclusive.

In the case of `CN1CCC(O)(c2ccc(F)cc2)C(C(=O)c2ccc(F)cc2)C1` (configuration not stated), the Potency entry in assay [1], in [2] and in assay [5] was “inactive” in each case. In addition, the result in [3] and in assay [4] was inactive.

In the case of `Nc1ccccc1`, the Potency result in assay [1], in assay [2] and in assay [5] was “inactive” throughout. In addition, the molecule was called inactive in assay [3] and in [4].

For `CN1C(=O)CCS(=O)(=O)C1c1ccc(Cl)cc1` (configuration not stated), the Potency entry in assay [1], in [2] and in assay [5] was “inactive” throughout. Besides, the outcome in assay [3] and in assay [4] was inactive.

Turning to `O=C1c2ccccc2C(=O)C1C(=O)C(c1ccccc1)c1ccccc1`, the Potency result in [1] and in assay [5] was “inactive” each time. Besides, the result in assay [3] and in assay [4] was inactive.

For the molecule `COc1c2c(cc3c1OCO3)CCN(C)C2`, the Potency entry in assay [1], in assay [2] and in assay [5] was “inactive” throughout. In addition, the call in assay [4] was inactive.

As for `C[C@](O)(CS(=O)(=O)c1ccc(F)cc1)C(=O)Nc1ccc(C#N)c(C(F)(F)F)c1`, the Potency in [1] was 5.9 µM (active); in assay [2] it was 1.18 µM (active). The Potency result in [6], in assay [7] and in assay [8] was “inactive” throughout. Also, the call in [9] was inactive.

Take `NC(=O)c1cc([N+](=O)[O-])cc([N+](=O)[O-])c1`: the Potency result in assay [1], in [2] and in assay [5] was “inactive” in each case. For the same molecule, the molecule was called inactive in [3] and in [4].

With `CNC(C)(C)Cc1ccccc1`, the Potency result in assay [1], in assay [2] and in [5] was “inactive” each time. Also, the result in assay [3] and in [4] was inactive.

Regarding `CCN[C@H](C)Cc1cccc(C(F)(F)F)c1`, the Potency result in assay [1], in assay [2] and in assay [5] was “inactive” each time. For the same molecule, the result in assay [3] and in assay [4] was inactive.

`O=C(O)CCCc1ccc(N(CCCl)CCCl)cc1`: the Potency result in [1], in assay [2] and in [8] was “inactive” throughout. Besides, the call in assay [3] and in [4] was inactive. Further, in assay [7], the Potency is 23.3 µM (active).

As to `O=C1OC(CCN2CCCCC2)OC1(c1ccccc1)c1ccccc1` (configuration not stated), the Potency result in [1] and in [5] was “inactive” throughout. Further, the result in assay [3] and in assay [4] was inactive.

Turning to `C=C(C)[C@H]1CN[C@H](C(=O)O)[C@H]1CC(=O)O`, the Potency result in assay [1], in assay [2] and in assay [5] was “inactive” throughout. The molecule was classed as inactive in assay [3] and in assay [4].

Regarding `CCCCCCC(=O)CCCCCC/C=C/C[C@@H](O)[C@H](O)[C@@](N)(CO)C(=O)O`, the Potency result in assay [1] was “inactive”. The result in [3] and in assay [4] was inactive.

As for `COc1cccc2c1C(=O)c1c(O)c3c(c(O)c1C2=O)C[C@@](O)(C(=O)CO)CC3OC1CC(N2CCOC(OC)C2)C(O)C(C)O1` (some centres not stated), the Potency was 0.0841 µM (active) in assay [1]; 0.0211 µM (active) in [2]; 0.0944 µM (active) in assay [5]; 0.0147 µM (active) in assay [6]; 0.0233 µM (active) in assay [10]; 0.0037 µM (active) in assay [7]. Further, in assay [8], the Potency was 0.0465 µM (active). The result in [4] was inactive.

Take `CCN(CCO)CCn1c(Cc2ccccc2)nc2c1c(=O)n(C)c(=O)n2C`: the Potency entry in [1], in [2] and in assay [5] was “inactive” each time. The result in assay [3] and in [4] was inactive.

As to `O=C1c2ccccc2C(=O)c2ccccc21`, the Potency entry in [1], in assay [2] and in assay [5] was “inactive” each time. Moreover, the molecule was called inactive in assay [3] and in assay [4].

For the molecule `O=c1[nH]oc2c1CCNC2`, the Potency result in assay [1], in assay [2] and in assay [5] was “inactive” each time. Also, the result in assay [3] and in assay [4] was inactive.

Regarding `CC(NC(C)(C)C)C(=O)c1cccc(Cl)c1` (configuration not stated), the Potency result in assay [1], in assay [2], in assay [5] and in assay [8] was “inactive” in each case. Also, the molecule was called inactive in assay [3] and in [4]. Moreover, the Potency in [7] is 3.29 µM (active).

Regarding `CCCN(CCC)C(=O)Cc1c(-c2ccc(Cl)cc2)nc2ccc(Cl)cn12`, the Potency result in [1], in assay [2], in assay [6] and in assay [8] was “inactive” each time. In addition, the outcome in assay [3], in [4] and in assay [9] was inactive. In addition, in assay [10], the Potency was 10.4 µM (active).

As for `C[C@@H](N)[C@@H](O)c1ccccc1`, the Potency result in [1], in [2] and in assay [5] was “inactive” throughout. Moreover, the molecule was classed as inactive in [3] and in assay [4].

Consider `C[C@]12CC[C@H]3[C@@H](CC[C@@]45O[C@H]4C(O)=C(C#N)C[C@]35C)[C@H]1CC[C@H]2O`, for which the figures for the Potency in [1] and in assay [5] were 29.6 µM (active) and 20.9 µM (active), respectively. Moreover, the call in assay [3] was inactive.

`CCOC(=O)CC(SP(=S)(OC)OC)C(=O)OCC` (configuration not stated): the Potency result in assay [1], in assay [2] and in assay [5] was “inactive” throughout. For the same molecule, the call in assay [3] and in assay [4] was inactive.

Regarding `O=c1c(C2CC(c3ccc(-c4ccc(Br)cc4)cc3)Cc3ccccc32)c(O)sc2ccccc12` (configuration not stated), in [3], the outcome was inactive.

For the molecule `O=C(Nc1ccc(Br)cc1)c1cc(Br)cc(Br)c1O`, the Potency in assay [2] was 33.5 µM (active). Also, the molecule was classed as inactive in assay [3].

Turning to `COc1cccc(C(=O)CCN[C@@H](C)[C@H](O)c2ccccc2)c1`, the outcome in [3] was inactive.

As to `CCOP(=S)(OCC)Oc1ccc2c(C)c(Cl)c(=O)oc2c1`, the Potency entry in assay [1], in assay [2], in [6], in [10] and in assay [8] was “inactive” in each case. The result in assay [3] and in assay [4] was inactive.

As to `C[C@]12CCC(=O)C=C1CC[C@@H]1[C@H]3CC[C@](C)(O)[C@@]3(C)CC[C@@H]12`, in assay [3], the molecule was classed as inactive. In addition, the Potency in [5] was 38.9 µM (active).

As to `O=C(N/N=C/c1ccc([N+](=O)[O-])o1)c1cc([N+](=O)[O-])cc([N+](=O)[O-])c1O`, the Potency entry in [1], in assay [2], in [6], in assay [10] and in assay [8] was “inactive” each time. In addition, the molecule was called inactive in [3], in [4] and in assay [9]. Also, the Potency in [7] was 10.4 µM (active).

`O=P1(N(CCCl)CCCl)NCCCO1` (configuration not stated): the Potency entry in assay [1], in [2], in assay [10], in assay [7] and in [8] was “inactive” each time. The outcome in assay [3], in assay [4] and in [9] was inactive.

Consider `COc1cccc([C@@]2(O)CCCC[C@@H]2CN(C)C)c1`, for which the Potency result in assay [1], in assay [2] and in assay [5] was “inactive” each time. Moreover, the molecule was called inactive in assay [3] and in [4].

As for `O=[N+]([O-])O[C@H]1CO[C@H]2[C@@H]1OC[C@H]2O[N+](=O)[O-]`, the Potency result in assay [1], in assay [2] and in assay [5] was “inactive” in each case. The molecule was called inactive in assay [3] and in [4].

With `CCCOC(=O)c1cncn1C(C)c1ccccc1` (configuration not stated), the Potency entry in assay [1], in assay [2] and in assay [5] was “inactive” throughout. For the same molecule, the call in [3] and in assay [4] was inactive.

With `COc1cc(CC(C)N)cc(OC)c1OC` (configuration not stated), the Potency entry in assay [1], in assay [2] and in [5] was “inactive” in each case. Moreover, the result in assay [3] and in [4] was inactive.

As for `C[C@]12CCC(=O)C=C1CC[C@@H]1[C@@H]2CC[C@@]2(C)[C@H]1CC[C@]2(C)O`, the Potency result in [1], in assay [6], in assay [10] and in [8] was “inactive” each time. For the same molecule, the outcome in assay [3], in [4] and in assay [9] was inactive.

For `C[C@]12CCC(=O)C=C1CC[C@@H]1[C@@H]2CC[C@]2(C)C(=O)CC[C@@H]12`, the Potency entry in assay [1], in [2] and in assay [5] was “inactive” throughout. Moreover, the call in [3] and in assay [4] was inactive.

For the molecule `CN1CC[C@]23c4c5ccc(O)c4O[C@H]2[C@@H](O)C=C[C@H]3[C@H]1C5`, the Potency result in [2] is “inactive”. Also, the molecule was classed as inactive in assay [3] and in assay [4].

Turning to `Clc1ccc(C(c2ccc(Cl)cc2)C(Cl)(Cl)Cl)cc1`, the Potency result in [1] and in [5] was “inactive” throughout. Further, the call in assay [3] and in [4] was inactive.

`C=CCC1([C@H](C)CCC)C(=O)NC(=O)NC1=O`: the Potency entry in [1], in assay [2] and in assay [5] was “inactive” throughout. The molecule was called inactive in [3] and in [4].

Regarding `COP(=S)(OC)Oc1ccc(S(=O)(=O)N(C)C)cc1`, the Potency entry in [1], in assay [2] and in assay [5] was “inactive” each time. For the same molecule, the call in [3] and in assay [4] was inactive.

`ClCCN1CCCC1`: the Potency entry in assay [1], in [2] and in [5] was “inactive” in each case. The molecule was classed as inactive in assay [3] and in [4].

Take `CC(C)NC(C)C`: the Potency entry in assay [1], in assay [2] and in assay [5] was “inactive” in each case. Also, the molecule was called inactive in assay [3] and in assay [4].

The values are drawn from PubChem BioAssay (NCATS).
